About 83,000 compounds went through this panel and 20% of them were active in at least one assay; those are over-represented in the sample as a whole.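 96-well plates, one dose, 48 hours. Percent growth reported; active if below 10.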 Values without a mark were called inactive. The source made the active and inactive calls.
The compounds below were run on LOX IMVI melanoma (assay: NCI-60 one-dose screen, 48 h (100 = growth as untreated, 0 = no growth, -100 = all killed)). Conditions: 10 µM unless noted.

Going from `CNCc1cccc2c1OCCOCCOCCN(CCN1CCOCC1)S(=O)(=O)c1ccc(cc1)-c1cnc(N)c(n1)C(=O)N2` to `O=c1nc(-c2ccccc2)c2cc(-c3ccc(N4CCCC4)nc3)ccc2[nH]1`, the growth rises from 28.4% to 57.2%.

Compared with `Cc1cnc(-c2ccc(-c3ccc(NC(=O)Nc4c(F)cc(F)cc4F)cc3F)c3c2C(=O)NC3)[nH]1`, `COC(=O)c1ccc(NC(=O)CSc2nc(-c3ccc(F)cc3)nc3ccccc23)cc1` is higher in growth: 32.9% for the first, 64.8% for the second.

Going from `Cc1cc(C)c(NC(=O)c2sc3nc4c(cc3c2N)CCCCCC4)c(C)c1` to `Nc1c(C(=O)Nc2ccccn2)sc2nc3c(cc12)CCCCCC3`, the growth falls from 58.7% to 36.2%.

First: O=C1NN(c2ccccc2)C(c2ccc3c(c2)OCO3)N2CCC[C@@H]12 (some centres not stated)
Second: CCC1S/C(=N\N=C(/C)c2ccc[nH]2)N(c2ccccc2)C1=O (configuration not stated)
The growth of the first is lower: 91.9% for the first, 110% for the second.

Compared with `COc1ccc(C2N(c3cc(OC)c(OC)c(OC)c3)C(=O)C2(F)F)cc1F` (configuration not stated), `COc1ccc(C2C(c3ccccc3)C(=O)N2c2cc(OC)c(OC)c(OC)c2)cc1I` (configuration not stated) is lower in growth: 27.1% for the first, 24.3% for the second.

Going from `O=C(Nc1nc(-c2ccccc2)cs1)c1cc(-c2ccc(Br)cc2)nc2ccccc12` to `O=[N+]([O-])c1cccc(CN(Cc2cccc([N+](=O)[O-])c2O)c2ccccc2)c1O`, the growth rises from 42.7% to 79.6%.

Compared with `C[C@]12CC[C@@H]3c4ccc(O)cc4CC[C@H]3[C@@H]1C[C@H](O)C2`, `C#CC[C@@H]1C[C@]2(C)[C@H]3CC[C@@H]4[C@H]5[C@H](C(=C)C)CC[C@]5(C(=O)O)CC[C@@]4(C)[C@]3(C)CC[C@H]2C(C)(C)[C@H]1O` is lower in growth: 63.4% for the first, 44.3% for the second.

Compared with `COc1ccc(C(=O)c2cc(F)c(F)c(OC)c2F)cc1OC(=O)CCl`, `CCCCC(=O)Nc1c(C(=O)Nc2ccccc2)sc2nc3c(cc12)C(OC(=O)CCCC)CCC3` (configuration not stated) is higher in growth: 34.7% for the first, 85.1% for the second.

Compared with `Nc1cccc(C(=O)Nc2ccc3c(O)c(N=Nc4ccc(N=Nc5ccc(S(=O)(=O)O)cc5)cc4)c(S(=O)(=O)O)cc3c2)c1`, `COc1ccc(C2=NN(c3ccc(S(N)(=O)=O)cc3)C(c3ccc(Cl)cc3)C2)c(O)c1` (configuration not stated) is lower in growth: 101% for the first, 77.2% for the second.

Compared with `O=C(Nc1ccccc1)NS(=O)(=O)c1c[nH]c(=S)[nH]c1=O`, `C#Cc1ccccc1NC(=O)c1sc2nc3c(cc2c1N)CCCCCC3` is lower in growth: 92.4% for the first, 22.8% for the second.

Compared with `COc1c(O)cc2oc3cc(O[C@@H]4OC(C)[C@@H](O)[C@H](O)C4O)c(CC=C(C)C)c(O)c3c(=O)c2c1CC=C(C)C` (some centres not stated), `Cn1cc(-c2ccc3c(c2)ncn3-c2ccc(CC(=O)Nc3cc(C(C)(C)C)on3)cc2)cn1` is lower in growth: 89.3% for the first, 12.6% for the second.

Going from `O=C(CCCC(=O)Nc1ccc(-n2nnc3cc(Cl)c(Cl)cc32)cc1)Nc1ccc(-n2nnc3cc(Cl)c(Cl)cc32)cc1` to `Cc1cccc(C)c1Nc1nnc(-c2ccc(F)cc2)o1`, the growth rises from 50.9% to 95.1%.

Going from `CC(=O)Nc1nc2c(c(N)c1C#N)C(c1cccc(Cl)c1)C1=C(CCCC1=O)N2c1sc2c(c1C#N)CCCC2` (configuration not stated) to `Cc1ccc(-c2nc(C#N)c(S(=O)(=O)N(C)CCO)o2)cc1`, the growth falls from 51.5% to 41.9%.

`C=C(C)[C@@H]1CC[C@]2(C(=O)N3CCN(C)CC3)CC[C@]3(C)[C@H](CC[C@@H]4[C@@]5(C)C/C(=C/c6ccco6)C(=O)C(C)(C)[C@@H]5CC[C@]43C)[C@@H]12` was tested, and the growth was 30.1%.

In the case of `C=C1C(=O)O[C@H]2[C@H]1CC/C(COC(=O)CCCCCCCCC(=O)OC/C1=C/CC[C@@]3(C)O[C@H]3[C@H]3OC(=O)C(=C)[C@@H]3CC1)=C\CC[C@@]1(C)O[C@@H]21`, the growth is reported as -84.7% (active).
In the case of `C=C1C(=O)O[C@H]2[C@H]1CC/C(COC(=O)CCCCCCC(=O)OC/C1=C/CC[C@@]3(C)O[C@H]3[C@H]3OC(=O)C(=C)[C@@H]3CC1)=C\CC[C@@]1(C)O[C@@H]21`, the growth is reported as -10.8% (active).
With `COc1ccc2nc3c(n2c1)C(=O)C(=O)c1ccccc1-3` the growth was -68.4% (active).
For `C=C1C(=O)O[C@H]2[C@H]1CCC(/C=N/c1ncc(Br)cc1N)=C\CC[C@@]1(C)O[C@@H]21`, the growth was -75.3% (active).
In the case of `COCCOCCOCc1n(Cc2ccc3ccccc3c2)c2ccccc2[n+]1Cc1ccc2ccccc2c1`, the growth is reported as -26.6% (active).
For `CC(C)CSc1nc(Nc2ccccc2)c(C#N)c(-c2ccc(F)cc2)n1`, the growth was 4.45% (active).
For `CC(C)(C#N)c1cc(F)cc(C(=O)Nc2cc(Nc3ncccc3-c3ncnc4nc[nH]c34)ccc2F)c1`, the growth was -23.6% (active).
In the case of `CC(=O)ON1CCCC(P(=O)(OCOC(=O)C(C)(C)C)OCOC(=O)C(C)(C)C)C1=O` (configuration not stated), the growth is reported as 9.18% (active).
For `FC(F)(F)c1ccc2c(Nc3cccc(C4CC(c5ccccc5)=NN4c4ccc(Cl)cc4)c3)ccnc2c1` (configuration not stated), the growth was -53.9% (active).
`COc1ccc2nc(-c3ccc(OC)c(OC)c3)cc(-c3nnc(SCC(=O)Nc4ccc(/C(C)=N\O)cc4)n3-c3ccccc3)c2c1` was tested, and the growth was -28.1% (active).
